Composite z-score and composite Z-score data for 12 compounds are collected here from PubChem BioAssay.

The source made the active and inactive calls.

Experiment [1] deals with Albumin (Bos taurus) (UniProt P02769). As to the kind of experiment: compounds binding labelled BSA control protein – biochemical, small-molecule microarray, Alexa647 label, 635/667 nm fluorescence, artefact control for SMM control protein annotation, profiling panel (AID 1118).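 Note: score merges 667 nm emission intensity and signal-to-noise per printed compound spot.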 Conditions: BSA-A647 binding, fluorescence 635 nm, higher = more signal.
Experiment [2] in a line: probe aXIP binding to arrayed compounds – biochemical, NeuroSMM set, 635/667 nm fluorescence, primary screen (AID 1119).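 Note: probe is the protein aXip251-270 applied at 1 µg/mL to compound-printed slides; binding of probe to printed compounds measured as 667 nm fluorescence plus signal to noise.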 The settings on record: small-molecule microarray, higher = more signal, called active from +8 up or from −8 down.
Experiment [3] in a line: probe aNOTCH3 binding on compound microarray – biochemical, small-molecule microarray, 635/667 nm fluorescence, primary screen (AID 1120).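 Note: probe is a biotin-tagged antibody raised against NOTCH3 rather than NOTCH3 protein; score merges spot fluorescence near 667 nm with spot signal to noise.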 Conditions: higher = more signal.
Experiment [4] is described as follows: probe aNOTCH2 binding on compound microarray – biochemical, small-molecule microarray, 635/667 nm fluorescence, primary screen (AID 1121).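 Note: score merges feature fluorescence read at 667 nm with its signal to noise.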 The settings on record: higher = more signal.
Experiment [5] addresses Carbonic anhydrase 2 (Homo sapiens) (UniProt P00918). Kind of experiment: compounds binding carbonic anhydrase 2 – biochemical, small-molecule microarray, Alexa647-labelled CAII, profiling panel (AID 1122). Conditions: CAII-A647 binding fluorescence, higher = more signal.
A short description of experiment [6]: COS7 lysate on small-molecule microarray, probe aHis, 635 nm (AID 1123).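 Note: z-score combines 667nm fluorescence intensity with signal-to-noise per printed compound spot.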 The settings on record: COS7 cell lysate, fluorescence, higher = more signal.
Experiment [7] can be described thus: probe aLAP1 signal on lysate-treated microarray – cell lysate, small-molecule microarray, COS7 lysate, primary screen (AID 1124).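 Note: lysate comes from COS7 cells expressing LAP1 and is applied at 0.3 µg/mL; score merges spot fluorescence near 667 nm with signal-to-noise over triplicate slides.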 The settings on record: probe aLAP1, fluorescence, higher = more signal.
Experiment [8] relates to Sam68 (KHDRBS1). As to the kind of experiment: compounds binding KHDRBS1 protein – biochemical, small-molecule microarray, 635 nm fluorescence, primary screen (AID 1125).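 Note: score merges 667 nm channel intensity with signal to noise over triplicate slides.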 Conditions: higher = more signal.
In experiment [9] the test system is Chordin-like protein 2 (CHRDL2). As to the kind of experiment: compounds binding chordin-like 2 – biochemical, small-molecule microarray, 635 nm fluorescence, primary screen (AID 1126).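 Note: printed compound slides probed with Chrdl2 protein at 4 µg/mL for 1 h at 4 C; score merges 667 nm emission intensity with signal to noise over three replicate slides.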 The settings on record: fluorescence 635 nm, higher = more signal.
Experiment [10] concerns the target Concanavalin-A (Canavalia ensiformis) (UniProt P02866). As to the kind of experiment: compounds binding concanavalin A lectin – biochemical, small-molecule microarray, Alexa647 label, 635 nm, artefact control for SMM control protein annotation, primary screen (AID 1127).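 Note: z combines 667 nm emission intensity with signal-to-noise across three replicate slides.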 The settings on record: ConA-A647 binding fluorescence, higher = more signal.

Chain of Albumin (Bos taurus) (P02769 whole entry, looked up): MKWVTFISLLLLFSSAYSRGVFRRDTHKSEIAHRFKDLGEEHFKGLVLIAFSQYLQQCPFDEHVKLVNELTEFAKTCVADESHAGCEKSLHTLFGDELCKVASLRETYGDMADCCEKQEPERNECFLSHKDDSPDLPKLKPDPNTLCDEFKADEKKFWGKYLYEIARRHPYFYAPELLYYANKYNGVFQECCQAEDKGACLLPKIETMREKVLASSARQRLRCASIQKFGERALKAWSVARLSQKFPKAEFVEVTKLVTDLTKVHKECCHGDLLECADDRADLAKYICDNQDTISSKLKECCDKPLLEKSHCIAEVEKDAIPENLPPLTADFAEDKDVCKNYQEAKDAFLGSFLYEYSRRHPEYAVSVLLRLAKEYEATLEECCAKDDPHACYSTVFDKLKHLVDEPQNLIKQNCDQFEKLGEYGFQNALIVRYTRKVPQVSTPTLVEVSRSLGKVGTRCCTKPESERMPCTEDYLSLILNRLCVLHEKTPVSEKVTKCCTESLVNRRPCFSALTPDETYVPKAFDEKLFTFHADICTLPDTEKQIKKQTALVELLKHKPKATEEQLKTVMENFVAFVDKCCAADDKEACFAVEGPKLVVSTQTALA
Chain of Concanavalin-A (Canavalia ensiformis) (P02866 whole entry, looked up): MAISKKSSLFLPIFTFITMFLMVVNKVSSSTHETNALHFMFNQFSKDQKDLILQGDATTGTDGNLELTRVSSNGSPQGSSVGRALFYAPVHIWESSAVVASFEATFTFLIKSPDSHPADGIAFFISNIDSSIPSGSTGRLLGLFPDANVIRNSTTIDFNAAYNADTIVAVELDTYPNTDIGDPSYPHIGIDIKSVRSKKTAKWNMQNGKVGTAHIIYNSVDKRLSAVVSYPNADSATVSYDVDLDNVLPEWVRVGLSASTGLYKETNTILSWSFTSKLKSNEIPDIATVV

In the case of `CO[C@H]1COC(=O)[C@@H](Cc2ccccc2)NC(=O)[C@@H](C)COC(=O)CCC[C@@H]1C`, the composite z-score was 0.516 in [1]; 0.0257 in [3]; -0.132 in [4]; -0.248 in [5]; 0.0267 in [6]; -0.0452 in experiment [7]. For the same compound, the composite z-score is 0.179 in experiment [8], 0.295 in experiment [9] and -0.171 in experiment [10]. For the same compound, in experiment [2], the composite Z-score was -0.112 (inactive).

With `CC(C)[C@@H](OCc1ccccc1)[C@H](C)C=NOC[C@@H](O)COCc1ccco1`, the composite z-score was -0.113 in experiment [1]; -0.819 in experiment [3]; -0.244 in experiment [4]; -0.512 in [5]; 0.0121 in [6]; 0.0218 in experiment [7]. Further, the composite z-score in experiment [8] is -0.185; in experiment [9], -1.48; in [10], -1.15. The composite Z-score in experiment [2] is -0.0572 (inactive).

In the case of `CCOC(=O)[C@H](Cc1ccccc1)NC(=O)CCC1CC(OC(=O)NCCc2ccc(F)cc2)CC2(CCCC(COC(=O)NCCc3ccc(Cl)cc3)O2)O1` (stereo not given in full), the composite z-score in [1] is 0.755; in experiment [3], 0.0179; in experiment [4], -0.101; in experiment [5], 0.283; in experiment [6], 1.12; in experiment [7], 0.416. In addition, the composite z-score in [8] stood at 1.23; in experiment [9], 0.38; in [10] it was 1.03. Further, in experiment [2], the composite Z-score is 0.118 (inactive).

For the compound `O=C(NN=C1C[C@@H](O)[C@@H](O)[C@@H]2[C@@H]3C(=O)N(C[C@@H]4CCCO4)C(=O)[C@@H]3CC[C@@H]12)OCc1ccccc1`, the composite z-score in [1] was 0.103; in experiment [3], -0.0647; in experiment [4] it was -0.16; in experiment [5] it was -0.275; in experiment [6], -0.12; in experiment [7], 0.373. The composite z-score is 0.794 in experiment [8], 0.909 in [9] and -0.18 in experiment [10]. The composite Z-score in experiment [2] is 0.008 (inactive).

Take `COC(=O)CC=C[C@@H](C)[C@@H](C=NO[C@H](C)c1cn([C@H](CO)Cc2ccccc2)nn1)OC`: the composite z-score in experiment [1] was 0.113; in [3], 0.118; in experiment [4] it was -0.118; in experiment [5] it was -0.16; in experiment [6], 0.188; in [7], 0.456. Besides, the composite z-score in experiment [8] was found to be 0.804; in experiment [9] it was 0.944; in experiment [10], 0.254. In addition, the composite Z-score in experiment [2] was 0.215 (inactive).

Regarding `COC(=O)CC=C[C@@H](C)[C@@H](C=NOCC[C@@H]1C=C[C@H](OC(C)=O)[C@@H](COC(C)=O)O1)NS(=O)(=O)c1ccc(C)cc1`, the composite z-score in experiment [1] was -0.361; in experiment [3] it was 0.132; in experiment [4] it was -0.0938; in [5] it was -0.297; in experiment [6] it was -0.309; in experiment [7] it was 0.195. Also, the composite z-score in experiment [8] was 0.854; in [9] it was 0.687; in [10], -2.79. Moreover, the composite Z-score in [2] is 0.366 (inactive).

As to `COC(=O)CC=C[C@@H](C)[C@H](OCc1cccc(-c2ccccc2)c1)C1CCCCC1`, the composite z-score in [1] is 0.0024; in [3], -0.195; in experiment [4], -0.109; in [5], 0.942; in [6], -0.159; in experiment [7], 0.0206. Besides, the results for the composite z-score in [8], in experiment [9] and in [10] were -0.679, 1.23 and 0.923, respectively. In [2], the composite Z-score was 0.369 (inactive).

Regarding `CCOC(=O)[C@H](Cc1ccccc1)NC(=O)CCC1CC(OC(=O)NCc2ccc3c(c2)OCO3)CC2(CCCC(COC(=O)NCCc3ccccc3OC)O2)O1` (stereo not given in full), the composite z-score in experiment [1] was 0.485; in [3], 0.0225; in experiment [4], -0.184; in [5], 0.253; in experiment [6] it was 1.05; in experiment [7], -0.0407. Besides, the composite z-score is 1.29 in experiment [8], 1.06 in [9] and 1.1 in [10]. For the same compound, in [2], the composite Z-score was -0.344 (inactive).

Regarding `CO[C@@H]1COC(=O)[C@H](CCSC)NC(=O)CC=C[C@@H](C)COC(=O)[C@H](C)NC(=O)CC=C[C@H]1C`, the composite z-score was -1.04 in experiment [1]; 0.187 in experiment [3]; -0.0907 in experiment [4]; -0.0169 in experiment [5]; -0.395 in experiment [6]; 0.36 in [7]. Moreover, the composite z-score in experiment [8] is 1.28; in experiment [9] it was 1.15; in [10] it was -0.19. Besides, in experiment [2], the composite Z-score is 0.327 (inactive).

On to `C=Cc1ccc([C@H]2N[C@H](C(=O)O)CC[C@@H]2C)cc1`, for which the composite z-score in experiment [1] was 0.108; in experiment [3], -0.178; in experiment [4] it was -0.155; in experiment [5], 0.275; in experiment [6], -0.344; in experiment [7] it was 0.723. In addition, the values for the composite z-score in [8], in experiment [9] and in experiment [10] were -1.6, 0.65 and -0.437, respectively. For the same compound, the composite Z-score in experiment [2] was -0.602 (inactive).

As to `C#CCCCON=C1C[C@@H](O)[C@@H](O)[C@@H]2[C@@H]3C(=O)N(c4ccc(F)cc4F)C(=O)[C@@H]3CC[C@H]12`, the composite z-score in experiment [1] was 0.314; in experiment [3], -0.122; in experiment [4] it was -0.151; in experiment [5] it was 0.65; in experiment [6] it was 0.887; in [7] it was 0.145. In addition, the values for the composite z-score in [8], in [9] and in [10] were 1.15, 0.392 and 0.772, respectively. The composite Z-score in experiment [2] was -0.488 (inactive).

For the compound `O=C1[C@H]2[C@H]3[C@H](O)[C@H](O)CC(=NOCc4ccccc4)[C@@H]3CC[C@H]2C(=O)N1C[C@@H]1CCCO1`, the composite z-score in [1] is 0.0904; in experiment [3], -0.187; in [4], -0.0621; in experiment [5], -0.026; in experiment [6] it was 0.369; in [7] it was 0.279. Further, the composite z-score in experiment [8] was -0.361; in experiment [9], 0.332; in experiment [10] it was 0.603. The composite Z-score in [2] was -0.207 (inactive).
